In the supplement of paper PMC6555819:

Legend:
Test in all cases: PBM binding z-score (relative to random genomic background probes); higher = stronger binding; sequences stand for … in GC…GCGATTGACAGCGTAGAATGAAGG
[1] = test system: FXR:RXRa (NR concentration 270 nM, RXRa partner concentration 90 nM)
Summary of the method: (§1)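 Custom Agilent 4×180K protein-binding microarrays carried double-stranded probes, each with a 34-nt variable region. These regions held direct-repeat seeds, single-nucleotide variants, half-site ablations and random human genomic background sequences. Ligand-free nuclear receptor dimers were incubated on the arrays for 1 h, antibodies against each partner (one per run) detected binding, and scanned fluorescence was regression-normalized. Binding z-scores take the random background probes as reference.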

[2] = test system: LXRa:RXRa (NR concentration 270 nM, RXRa partner concentration 90 nM)
Summary of the method: as §1

[3] = test system: LXRa homodimer (NR concentration 270 nM)
Summary of the method: as §1

[4] = test system: LXRb:RXRa (NR concentration 270 nM, RXRa partner concentration 90 nM)
Summary of the method: as §1

[5] = test system: LXRb homodimer (NR concentration 270 nM)
Summary of the method: as §1

[6] = test system: PPARa:RXRa (NR concentration 270 nM, RXRa partner concentration 90 nM)
Summary of the method: as §1

[7] = test system: PPARg:RXRa (NR concentration 180 nM, RXRa partner concentration 90 nM)
Summary of the method: as §1

[8] = test system: PPARg:RXRa 270nM:90nM, anti-RXR (NR concentration 270 nM, RXRa partner concentration 90 nM)
Summary of the method: as §1

[9] = test system: PPARg:RXRa 30nM:10nM, anti-RXR (NR concentration 30 nM, RXRa partner concentration 10 nM)
Summary of the method: as §1

[10] = test system: PPARg:RXRa 90nM:30nM, anti-RXR (NR concentration 90 nM, RXRa partner concentration 30 nM)
Summary of the method: as §1

[11] = test system: PPARg:RXRa DBDmut IVT, anti-RXR (DBD mutation: RXRa K156A/R161A, NR concentration 270 nM, RXRa partner concentration 90 nM)
Summary of the method: as §1

[12] = test system: PPARg:RXRa IVT, anti-PPARg (NR concentration 270 nM, RXRa partner concentration 90 nM)
Summary of the method: as §1

[13] = test system: PPARg DBDmut:RXRa IVT, anti-PPARg (DBD mutation: PPARg1 K132A/R137A, NR concentration 270 nM, RXRa partner concentration 90 nM)
Summary of the method: as §1

[14] = test system: PPARg DBDmut IVT, anti-PPARg (DBD mutation: PPARg1 K132A/R137A, NR concentration 270 nM)
Summary of the method: as §1

[15] = test system: PPARg homodimer (NR concentration 180 nM)
Summary of the method: as §1

[16] = test system: PXR:RXRa (NR concentration 270 nM, RXRa partner concentration 90 nM)
Summary of the method: as §1

[17] = test system: PXR homodimer (NR concentration 270 nM)
Summary of the method: as §1

[18] = test system: RARa:RXR (NR concentration 270 nM, RXRa partner concentration 90 nM)
Summary of the method: as §1

[19] = test system: RARa homodimer (NR concentration 270 nM)
Summary of the method: as §1

[20] = test system: RARb:RXRa (NR concentration 270 nM, RXRa partner concentration 90 nM)
Summary of the method: as §1

Row | Sequence | PBM binding z-score [1] | PBM binding z-score [2] | PBM binding z-score [3] | PBM binding z-score [4] | PBM binding z-score [5] | PBM binding z-score [6] | PBM binding z-score [7] | PBM binding z-score [8] | PBM binding z-score [9] | PBM binding z-score [10] | PBM binding z-score [11] | PBM binding z-score [12] | PBM binding z-score [13] | PBM binding z-score [14] | PBM binding z-score [15] | PBM binding z-score [16] | PBM binding z-score [17] | PBM binding z-score [18] | PBM binding z-score [19] | PBM binding z-score [20]
1 | GCTCGGAGGACAAGGTCAGAGATTTGTCCGTAGA | 1.22 | 1.62 | -0.347 | 1.2 | -0.658 | 2.13 | 0.719 | 1.53 | -0.349 | 0.587 | -0.252 | 0.673 | -0.517 | -0.427 | 0.0878 | 1.24 | -0.24 | 1.77 | -0.275 | 3.48
2 | CCTGCTAGGTCACGGTCAGCTAATCTACAGTATG | 4.56 | 3.65 | 0.541 | 2.45 | 0.134 | 4.05 | 4.31 | 4.17 | 1.72 | 3.2 | 5.34 | 5.12 | 1.07 | 0.203 | 2.79 | 2.08 | -0.469 | 3.24 | 1.67 | 4.46
3 | TTACCAAGGTGAGCAGAGGTCGTTGATCCAACTC | 1.14 | 1.86 | -0.283 | 1.37 | -0.627 | 2.38 | 2.17 | 2.89 | 0.857 | 2.68 | 0.947 | 2.49 | -0.426 | -0.173 | 0.497 | 4.23 | -0.112 | 2.23 | -0.99 | 1.99
4 | CGAACTAGGTCATCTAGGACAGTGAATACATTGA | 4.09 | 2.49 | 0.484 | 2.12 | -0.144 | 4.72 | 7.33 | 6.44 | 3.66 | 5.7 | 8.06 | 8.21 | 3.51 | 1.83 | 2.99 | 1.73 | 0.602 | 2.23 | 0.753 | 3.92
5 | CAGACTAGGTCACAGAGGTCAAAGTCCGTGCGTA | 6.87 | 6.52 | 6.79 | 6.23 | 1.62 | 6.22 | 8.66 | 7.43 | 5.05 | 7.36 | 7.57 | 8 | 2.36 | 0.704 | 4.93 | 6.65 | 11.5 | 7.28 | 2.93 | 5.07
6 | CCGACTGGGGCATAAGGATACCATAAGCCAGCCC | -0.174 | -0.373 | -0.612 | -0.813 | -1.53 | -0.0359 | 1.29 | 1.46 | 0.0303 | 0.707 | 2.56 | 1.93 | -0.873 | -1.29 | -0.477 | -0.797 | -0.877 | -0.463 | 0.0261 | 0.0537
7 | CCTCGGAGGACAACAGGAGATCAGAGCTGCCAGA | -0.269 | -0.36 | -0.193 | -0.853 | -1.12 | -0.626 | 0.424 | -0.794 | -0.377 | -0.822 | -0.232 | -0.63 | -1.13 | -1.73 | -0.0101 | -0.68 | -0.412 | -0.621 | -0.0651 | 0.694
8 | GGAACGAGGGCAAGTTAATAGCAGAGTTTGATGG | 0.629 | 0.178 | -0.0244 | 0.334 | -0.49 | 1.53 | 1.14 | 0.86 | 0.37 | 0.378 | 3.46 | 2.52 | 0.284 | -0.167 | 0.47 | 0.548 | 0.977 | 0.427 | -0.189 | 2.26
9 | CGAACGAGGGCATGAGCTGATAGCAAATGCCGAT | 0.486 | 0.253 | -0.266 | 0.0131 | -0.954 | 1.39 | 1.02 | 0.67 | -0.212 | 0.364 | 2.42 | 1.97 | 0.174 | -0.689 | -0.392 | 0.327 | -0.221 | 0.529 | -0.331 | 1.87
10 | CCAGACAGGTAAAAGGTAACTCAGTCTGGTACGC | -0.0774 | 0.12 | -0.25 | 0.125 | -0.535 | 2.14 | 3.01 | 3.82 | 2.27 | 3.94 | 0.377 | 0.821 | -0.535 | -0.566 | 0.614 | 0.265 | 0.0427 | 0.712 | 0.346 | 0.382
11 | TCTCGGAGGACACGAATGTCAGAGCTTTCCAGAG | 0.579 | -0.0398 | -0.547 | -0.175 | -0.958 | 0.22 | -0.0172 | 0.69 | 1.96 | 1.29 | 1.02 | -0.236 | -0.725 | -1.02 | -0.998 | -0.181 | -0.893 | -0.129 | -0.458 | 1.47
12 | TCTAGTCGGTCACGGAGGTCACACACGACGGGTA | 4.64 | 4.8 | 4.58 | 3.54 | 0.882 | 4.58 | 5.07 | 4.97 | 3.86 | 4.54 | 4.17 | 5.71 | 2.36 | 0.492 | 3.93 | 4.93 | 2.24 | 5.02 | 1.39 | 4.56
13 | TCTCGGAGGACACGAAGGTCAGAACTTTCCAGAG | 0.92 | 1.16 | 0.605 | 1.31 | -0.708 | 1.69 | 0.527 | 1.59 | 2.55 | 1.96 | 1.69 | 0.656 | 0.251 | -1.14 | 1.13 | 1.84 | 1.09 | 1.81 | 0.264 | 3.08
14 | TAGCCTAGGTCATGCGGGGCAGTATAGTGTCGGC | 3.99 | 3.24 | 0.431 | 2.23 | 0.295 | 3.56 | 2.18 | 2.41 | 0.0404 | 1.28 | 1.69 | 3.02 | 0.874 | -0.0244 | 0.993 | 2.16 | -0.37 | 2.61 | -0.595 | 3.75
15 | CGAACGAGGGCATTAGTTGATAGCAAATGCCGAT | 0.0908 | -0.0116 | -0.501 | -0.0875 | -0.766 | 0.595 | 0.83 | 0.432 | 0.0228 | -0.0505 | 2.78 | 1.35 | -1.12 | -0.313 | -0.0468 | 0.174 | 0.377 | 0.239 | -0.278 | 1.51
